Screening results: PubChem BioAssay, National Center for Advancing Translational Sciences (NCATS)
Rows were chosen to be rich in hits. Some 6.5% of all compounds tested hit in one or more screens of this group.
FMDV inh = blocks foot and mouth disease virus; FMDV antiviral cell-based qHTS; Potency, µM (titrated, usually from 57.9 µM), without a hit: at the top dose activity change, negative = inhibition, most hits filed as inhibitors; 1.2% of 410,000 active; AID 1159524; calls by dose curve; tested in HEK293T cells; also: read-out not given here; potency is read from the fitted curve at half-maximal effect; nearly all actives have a fitted effect of over 45% in size
VACV Venus inh = inhibitors of vaccinia virus (Venus reporter). Vaccinia virus Venus reporter expression, fluorescence. Potency, µM (titrated, usually from 36.5 µM), without a hit: at the top dose activity change, negative = inhibition, most hits filed as inhibitors. 0.46% of 330,000 active. AID 720580; calls by dose curve; tested in A549 cells; also: potency is read from the fitted curve at half-maximal effect; nearly all actives have a fitted effect of over 30% in size
LASV entry inh = Lassa virus entry inhibition; 1.2% of 300,000 active; Lassa virus pseudotype entry inhibition, cell reporter; Potency, µM (highest dose often 37.9 µM), inactives show top-dose activity change, negative = inhibition, actives largely listed as inhibitors; calls by dose curve; tested in HEK293 cells; also: potency is read from the fitted curve at half-maximal effect; nearly all actives have a fitted effect of over 50% in size
Marburg entry inh = Marburg virus entry inhibition; 1.8% of 300,000 active; Potency, µM (series often up to 37.8 µM), inactives show at the highest dose activity change, negative = inhibition, actives largely listed as inhibitors; Marburg virus pseudotyped entry inhibition, cell reporter; calls by dose curve; tested in HEK293 cells; also: potency is read from the fitted curve at half-maximal effect
HCMV antiviral = human cytomegalovirus inhibition; HFF cells, HCMV-luciferase reporter, 72 h; active compounds read low; activity change, negative = inhibition, % at 57.5 µM; 4.5% of 410,000 active; in the data active = activity change below about -60%; inconclusive = no clear call, values can overlap the other calls; inactive = above about -39%
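After 16 h attachment at 37C, HFF cells received test compound and HCMV-luciferase (1 PFU/cell); reporter luminescence read 72 h later, data normalized against buffer-only and known inhibitor Salinomycin.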
VACV mCherry inh = vaccinia inhibition (mCherry reporter); Vaccinia virus mCherry reporter infection, fluorescence; Potency, µM (top dose mostly 36.5 µM), without a hit: top-dose activity change, negative = inhibition, actives largely listed as inhibitors; 0.63% of 310,000 active; AID 720579; calls by dose curve; tested in A549 cells; also: potency is read from the fitted curve at half-maximal effect; nearly all actives have a fitted effect of over 35% in size
* = called active by the depositor; i = inactive; ? = inconclusive; · = not tested or not shown; ! = repeats disagree; [ ] = dose if it differs, or a comment. % is scaled to controls: 0 for no effect and ±100 for the full control effect.

SMILES | FMDV inh | VACV Venus inh | LASV entry inh | Marburg entry inh | HCMV antiviral | VACV mCherry inh
Cc1cc(C)c(-n2c(SCc3nc4ccccc4s3)n[nH]c2=O)c(C)c1 | 35µM* | -27% | ? | ? | 51 | -27%
O=C(CNc1cccc(S(=O)(=O)N2CCOCC2)c1)Nc1ccc(C(F)(F)F)cc1 | 32µM* | -23% | -19% | ? | -11 | -12%
COc1ccc(CCN(C)CC(O)COC(c2ccc(F)cc2)c2ccc(F)cc2)cc1OC (centres undefined) | -11% | -27% | ? | 5.6µM* | 3 | i
c1ccc(CN(CC2=NCCN2)c2ccccc2)cc1 | -24% | -10% | ? | ? | ? | -11%
CC(C)=CCc1c2c(c(O)c3c(=O)c4c(oc13)-c1cc(O)c(O)cc1OC4C=C(C)C)C=CC(C)(C)O2 (centres undefined) | ? | ? | · | · | · | 11µM*
CC(C)(CNc1ccc(C(F)(F)F)cc1[N+](=O)[O-])N1CCOCC1 | ? | · | · | · | -66* | ·
N#Cc1c[nH]n2c(NC3CCCC3)c(-c3ccc(Br)cc3)nc12 | -14% | -26% | -27%[46.1 µM] | ? | -14 | -18%
COc1ccc(NC(C)C(=O)N/N=C/c2ccc([N+](=O)[O-])s2)cc1 (centres undefined) | -24% | 13µM* | -11% | -9%[46.1 µM] | ? | 8.9µM*
COc1ccc2[nH]c3c(N4CC(C)OC(C)C4)ncnc3c2c1 (centres undefined) | -19% | · | 10% | -29% | ? | ·
COc1cc([C@@H]2c3cc4c(cc3[C@H](OC(C)=O)[C@H]3COC(=O)[C@@H]23)OCO4)cc(OC)c1OC | · | -25% | · | · | · | ?
CCN(CC)S(=O)(=O)c1ccc(O)c(NC(=O)c2cc(-c3cc(OC)c(OC)c(OC)c3)nc3ccccc23)c1 | ? | -20% | ? | 10µM* | · | -15%
COc1cc(/C=C/C(=O)OC2CC3CCC2(C)C3(C)C)ccc1O (centres undefined) | 17% | -9% | · | · | -103* | -2%
Cc1ccc(/C=C/c2onc(C)c2S(=O)(=O)N2CCC(C(=O)Nc3cc(C)ccc3C)CC2)cc1 | -14% | -9% | 5%[46.1 µM] | · | 14 | -2%
COC(=O)CCCC(=O)N1CCOCCN(C(=O)CCCC(=O)OC)CCOCC1 | -15% | -12% | 18% | 3%[46.1 µM] | -101* | ·
O=C(CSc1nc2c([nH]c3ccccc32)c(=O)n1-c1cccc(Cl)c1)N1CCOCC1 | -34% | 8% | -21%[46.1 µM] | · | -93*! | 31%
O=C(OCc1ccc(F)cc1)c1ccc2c(c1)-c1ccccc1C2=O | 44% | -19% | 1.1µM* | -3% | -2 | ·
C[C@H]1[C@@H](NS(=O)(=O)c2cccc([N+](=O)[O-])c2)CC[C@@]23CCCN2C(=O)CCC[C@@H]13 | · | · | · | · | 11 | ·
COC(=O)NC(CC(C)=O)c1cccc(C(F)(F)F)c1 (centres undefined) | · | · | · | 0% | · | ·
CC(C)CN(C)c1ccc(/C=C2\C=Cc3ccccc32)cc1 | · | -28% | · | · | · | -29%
COc1ccc(Nc2ncc(C(=O)N3CCN(c4ccc(OC)cc4)CC3)c3ccccc23)cc1 | -15% | -24% | ? | ? | -31 | -23%
COc1cccc(OC)c1CN1CCCC(C(=O)c2ccccc2SC)C1 (centres undefined) | -14% | -9% | ? | 6.3µM* | ? | -8%
O=C(CSc1cn(CCNC(=O)c2cccc(C(F)(F)F)c2)c2ccccc12)Nc1ccc2c(c1)OCCO2 | 25µM* | ? | ? | ? | -83* | ?
CN1/C(=C\C(=O)COc2ccc3c(c2)OCO3)C(C)(C)c2ccccc21 | 25µM* | -4% | -18% | -1% | ? | -23%
Nc1nc2ccc(NC(=O)c3ccco3)cc2s1 | 25% | -2% | 20% | 8%[46.1 µM] | ? | 4%
CC1Sc2ccc(S(=O)(=O)N3CCC(C(=O)NCCc4ccccc4)CC3)cc2NC1=O (centres undefined) | -22% | -15% | ? | ? | 53 | -13%
O=S(=O)(C/C(=C/CO)S(=O)(=O)c1ccccc1)c1ccccc1 | 7.9µM* | · | ? | 1.8µM* | -106* | ·
COc1oc(C(=O)NC2CCCCC2)c(-c2ccc(Cl)cc2)c1S(=O)(=O)c1ccccc1 | 14% | -9% | -7% | -1% | -64* | i
O=C(NCc1ccco1)c1ccc2c(c1)N(Cc1c(F)cccc1Cl)C(=O)c1ccccc1S2 | -2% | -20% | ? | ? | -26 | -22%
O=C(NCCc1ccc(Cl)cc1)c1ccc2c(c1)N(Cc1cccc(Cl)c1)C(=O)c1ccccc1S2(=O)=O | -11% | -8% | -2%[46.1 µM] | · | -35 | -18%
Cc1ccc(F)cc1C(=O)N1CCC1(C)C(=O)O (centres undefined) | -18% | 2% | · | · | -25 | 17%
